Eleven compounds from PubChem BioAssay (NCATS) can be followed below.

Inconclusive results are not listed. A call without a number means that no potency is given here. Values without a mark were called inactive. Active and inactive are the calls of the source. Calls follow the shape of the dose curve; as a rule, active = well fitted inhibition curve with a large enough effect; inconclusive = small, poorly fitted or top-dose-only effect; inactive = no such curve, though single readings can be large or run the other way.
Potency is read from the fitted curve at half-maximal effect.

Chain of Cytochrome P450 1A2 (Homo sapiens) (P05177 whole entry, looked up): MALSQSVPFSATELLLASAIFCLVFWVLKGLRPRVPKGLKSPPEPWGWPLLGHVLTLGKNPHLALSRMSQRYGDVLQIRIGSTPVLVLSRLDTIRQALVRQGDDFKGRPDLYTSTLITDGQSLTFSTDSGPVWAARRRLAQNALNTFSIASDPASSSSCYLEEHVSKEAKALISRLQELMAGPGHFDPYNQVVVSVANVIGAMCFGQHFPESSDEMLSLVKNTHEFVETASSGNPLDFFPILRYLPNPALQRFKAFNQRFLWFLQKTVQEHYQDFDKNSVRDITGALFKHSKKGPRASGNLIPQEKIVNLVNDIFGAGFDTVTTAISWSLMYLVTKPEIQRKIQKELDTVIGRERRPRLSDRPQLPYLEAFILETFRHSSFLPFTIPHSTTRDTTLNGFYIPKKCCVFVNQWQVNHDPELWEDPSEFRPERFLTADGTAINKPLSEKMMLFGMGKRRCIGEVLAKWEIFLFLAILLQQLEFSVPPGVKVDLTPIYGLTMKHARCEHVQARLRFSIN

This assay has as its target Cytochrome P450 1A2 (Homo sapiens) (UniProt P05177). Put plainly: qHTS for inhibitors of CYPIA2 against the NCATS DSHEA and TCM libraries (AID 1919976).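 As to activity change, negative = inhibition: light from luciferin formed by CYP1A2 from a pro-luciferin substrate.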 Particulars: recombinant CYP1A2 enzyme activity, luminescence; series mostly up to 37 µM. An excerpt: Assay Development and Screening Technology Laboratory (ADST)
National Center for Advancing Translational Sciences (NCATS), Rockville, MD
National Institute of Health (NIH), Bethesda, Maryland
Dietary Supplements and Natural Products have minor oversight of their safety and efficacy. We assembled a collection of Dietary Supplements and Natural Products (DSNP) as well as Traditional Chinese Medicinal (TCM) Plant extracts, which were screened against an in vitro panel of assays, including a liver cytochrome p450 enzyme panel, CAR/PXR signaling pathways, and P-gp transporter assays, to assess their activity. This pipeline facilitated the interrogation of Natural Product-Drug Interaction (NaPDI) through prominent metabolizing pathways. In addition, we compared the activity profiles of the DSNP/TCM substances with those of an approved drug collection. Many of the approved drugs have well-annotated mechanisms of action (MOA) while the MOAs for most of the DSNP and TCM samples remain unknown. Based on the premise that compounds with similar activity profiles tend to share similar targets or MOA, we clustered the library activity profiles to identify overlap with the NCATS Pharmaceutical Collection to predict the MOAs of the DSNP/TCM substances. Overall, we highlight four significant bioactivity profiles (measured by p-values) as examples of this prediction. To assess broad cytotoxicity, we employed screening against a HepG2 cell line. In addition, transporter-mediated drug interactions are utilized in the characterization of DDIs using a P-glycoprotein (P-gp) assays. To profile potential P-gp activity, a differential cell viability was measured against two cell lines: a parental KB-3-1 human cervical adenocarcinoma cell line and the drug-resistant subline KB-8-5-11 that overexpresses P-gp.
To this end, we profiled both collections for potential CAR and/or PXR activity, employing a previously published 1536-well qHTS assay.
[1] Lee TD, et al. A High-Throughput Screen of a Library of Therapeutics Identifies Cytotoxic Substrates of P-glycoprotein. Mol Pharmacol. Nov 2019;96(5):629-640. doi:10.1124/mol.119.115964
PROTOCOL TABLE (as described by Inglese J, Shamu CE and Guy RK. 2007)
SEQUENCE No. (e.g., 1, 2, 3, etc.); […] (e.g., Cells, Incubation, Reagent, etc.); VALUE; DESCRIPTION.
1; Reagent; 2 uL; cytochrome P450 enzyme and luciferin substrate or buffer only, white solid-bottom Greiner plate.
2; Compounds and control; 16 nL; Kalypsis pintool (Wako USA) equipped with a 1536-well pin head to transfer to the assay plates.
3; Incubation; 15 min; room temperature.
4; Reagent; 2 uL; nicotinamide adenine dinucleotide phosphate (NADPH).
5; Incubation; 30 - 45 min; room temperature in the dark.
6; Reagent; 4 uL; P450-Glo assay detection reagent.
7; Centrifuge; 1000 RPM; 15 seconds.
8; Incubation; 30 min; room temperature.
9; Read; Luminescence; ViewLux plate reader.
NOTES (numbers refer to Sequence numbers above)
1. A 2 uL mixture of corresponding enzymes and luciferin substrate (final concentrations CYP enzyme-specific and pro-luciferin substrate-specific) or minus-enzyme (assay buffer conditions supplied by the manufacturer for respective enzyme isoform; typically, 100 mM KPO4) and luciferin substrate were dispensed using a BioRAPTR FRD (Beckman Coulter, Brea, CA) into columns of a 1536-well white solid-bottom medium binding plate (Greiner Bio-One, Monroe, NC). Five isoforms of cytochrome P450 were used (CYP1A2, CYP2C9, CYP2C19, CYP2D6, and CYP3A4).
2. […] Intraplate controls furafylline (CYP1A2), sulfaphenazole (CYP2C9), ketoconazole (CYP2C19), quinidine (CYP2D6), and ketoconazole (CYP3A4) were used correspondingly.
3. Assay plates were incubated at room temperature for 15 min.
4-5. […]
In general terms: Quantitative high-throughput screening tests each substance at several concentrations.
Take `CC(C)=CCC/C(C)=C/C=C/C(C)=C/C=C/C(C)=C/C=C/C=C(C)/C=C/C=C(C)/C=C/C=C(\C)CCC=C(C)C`: the Potency result was “inactive”.
For `C=C1CC[C@H](O)CC1=C/C=C1\CCC[C@]2(C)[C@@H]([C@H](C)/C=C/[C@H](C)C(C)C)CC[C@@H]12`, the Potency result is “inactive”.
On the same count and under the same terms, to `CC/C=C\C/C=C\C/C=C\C/C=C\C/C=C\CCCC(=O)O` belongs “inactive”.
For the compound `CC(C)=CCC/C(C)=C/CC/C(C)=C/CC/C(C)=C/CC1=C(C)C(=O)c2ccccc2C1=O`, the Potency entry is “inactive”.
For `CC/C=C\C/C=C\C/C=C\C/C=C\C/C=C\C/C=C\CCC(=O)O`, the Potency entry is “inactive”.
Take `CCCCC/C=C\C/C=C\C/C=C\CCCCC(=O)O`: the activity change, negative = inhibition is 7.42% [at 4.62 µM].
Turning to `Oc1cccc(O)c1O`, the Potency entry was “inactive”.
Still for that read-out and setting: under `O=C(O)/C=C/c1ccccc1` stands “inactive”; under `CC/C=C\C/C=C\C/C=C\CCCCCCCC(=O)O`, “inactive”.
Same read-out and setting: under `CC1=CCC2CC1C2(C)C` (stereo unspecified) stands 3.55 µM (active); under `C=C1CC[C@H](O)C/C1=C\C=C1/CCC[C@]2(C)[C@@H]([C@H](C)CCCC(C)C)CC[C@@H]12`, “inactive”.
